Assay outcomes (PubChem)
NALP1 yeast inh – NALP1 inflammasome inhibitors in reconstituted yeast, colorimetric, S. cerevisiae, triplicate retest; S. cerevisiae NALP1/ASC/caspase-1 growth, X-gal OD620, 72 h; hit rate 0.61% among 280,000; inhibition, % at 10 µM; in the data active = inhibition mostly above about 24%, no sharp cut-off; inactive = mostly below about 32%
tim23-1 inh – growth inhibitors of tim23-1 mutant yeast, primary screen, luminescence, uHTS; S. cerevisiae tim23-1 growth, BacTiter-Glo luminescence, 24 h; inhibition, % at 20 µM; hit rate 1.3% among 330,000;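 active = growth inhibition of the mutant yeast at or above 50%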;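 note: temperature-sensitive mutant grown at 25 °C; plate controls were DMSO-treated mutant yeast for no effect and medium wells lacking yeast for full effect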
PfHsp90 yeast 2 – growth inhibition of PfHsp90-expressing yeast, primary screen, antimalarial PfHsp90 inhibitor project, S. cerevisiae, BacTiter-Glo luminescence, single point, set 2. BacTiter-Glo ATP, 48 h; yeast lacking PDR1 and PDR3 efflux regulators. inhibition, % at 9.4 µM. hit rate 0.32% among 310,000;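 active = every replicate shows inhibition above about 80%, whatever the replicate mean, limit read from the data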;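 note: 0% = DMSO neutral controls and 100% = 20 µM radicicol positive controls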
tim10-1 inh – growth inhibitors of tim10-1 mutant yeast, primary screen, luminescence, uHTS | hit rate 2.2% among 330,000 | inhibition, % at 20 µM | S. cerevisiae tim10-1 ts strain growth, BacTiter-Glo, 24 h;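 active = inhibition of at least 40%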;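 note: mutant grown at 25 °C; 0% = DMSO wells with yeast and 100% = wells holding no yeast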
NLRP3 yeast inh – NALP3 inflammasome inhibitors in reconstituted yeast, primary screen, luminescence, uHTS; Yeast reconstituted NLRP3/ASC/caspase-1, beta-gal luminescence, 24 h; inhibition, % at 10 µM; hit rate 0.39% among 330,000; AID 2825, 2010;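 active = inhibition of 50% or more; inactive = inhibition below 50%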;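 note: plate controls were induced DMSO wells for no effect and uninduced yeast grown without galactose for full effect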
TIM10 inh – growth inhibitors of isogenic TIM10 control yeast, primary screen, counter-screen for tim10-1 yeast inhibitor project, luminescence, uHTS; S. cerevisiae TIM10 strain growth, BacTiter-Glo luminescence, 24 h; inhibition, % at 10 µM; hit rate 1.4% among 330,000; AID 463195, 2010;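 active = inhibition of 40% or more at the single tested concentration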;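 note: wild-type TIM10 isogenic control strain grown at permissive 25 °C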
tim10-1 confirm – growth inhibitors of tim10-1 mutant yeast, confirmation, single concentration, luminescence, S. cerevisiae; shares compounds with tim10-1 inh; S. cerevisiae tim10-1 ts strain growth, BacTiter-Glo, 24 h; inhibition, % at 20 µM; hit rate 56% among 7,400;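 active = inhibition of yeast growth at or above a set limit in either of two repeat tests at 20 µM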;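 note: tim10-1 mutant grown at permissive 25 °C to find synthetic lethal compounds; 0% = DMSO yeast wells and 100% = medium wells without yeast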
The depositor's hits bear a star; / = no result given. Rows were chosen to be rich in hits. Some 4.1% of all compounds tested hit in one or more screens of this group.

SMILES | NALP1 yeast inh | tim23-1 inh | PfHsp90 yeast 2 | tim10-1 inh | NLRP3 yeast inh | TIM10 inh | tim10-1 confirm
O=C(NN=Cc1ccccc1C(=O)O)c1ccc(NS(=O)(=O)c2cccs2)cc1 | / | 8 | 22 | 9 | 6 | 4 | /
Cc1cc(C)c2nc(C(F)(F)F)c(C#N)c(N)c2c1 | 3 | 11 | -7 | 42* | 25 | 30 | 20
Nc1nnc(-c2ccccc2)s1 | 0 | 21 | -1 | 92* | 10 | 5 | 8
NC(=S)n1[nH]c(-c2ccc([N+](=O)[O-])cc2)c(N=Nc2cccc(Cl)c2)c1=O | -17 | 46 | -74 | 41* | 40 | 36 | 43*
CC(C)(C#N)NC(=O)c1ccco1 | 13 | 8 | 9 | 7 | 9 | 6 | /
Cc1ccccc1CC1(CO)CCCN(C(=O)c2cc(Cl)ccc2F)C1 (centres undefined) | -4 | 30 | -42 | 42* | 7 | -5 | 32*
O=C(NCC(c1ccco1)N1CCCC1)c1cc2ccccc2s1 (centres undefined) | / | 11 | 3 | -16 | 8 | -5 | /
COc1ccc(-c2cc(C3CCN(Cc4ccc([N+](=O)[O-])cc4)CC3)[nH]n2)cc1 | 8 | -2 | 17 | 1 | 20 | 7 | /
COc1ccc(-c2nc3n(c(=O)c2C#N)CCS3)cc1 | -16 | 5 | -22 | 45* | 8 | 2 | 26
COC(=O)c1ccccc1S(=O)(=O)N1CCC(C(=O)NCCC2=CCCCC2)CC1 | / | -1 | 20 | -8 | 18 | 2 | /
CC(C)(C)OC(=O)N1CCCC(C(=O)Nc2cccc(C(=O)NCCCCc3ccccc3)c2)C1 (centres undefined) | / | / | -4 | / | / | / | /
COc1ccc(-c2nc(C3CCCCC3)c3cc(OC)ccc3n2)cc1 | / | 5 | 3 | 8 | 22 | -6 | /
O=C(COC(=O)/C=C/c1cccc(F)c1)NC1CCCCCC1 | / | 19 | 8 | 4 | -3 | 6 | /
O=C(COC(=O)c1cc(S(=O)(=O)N2CCCC2)ccc1O)NCCc1ccccc1 | / | 7 | 33 | 0 | 9 | 0 | /
COc1ccc(C(CCNC(C)c2ccccc2)c2ccc(F)cc2)cc1 (centres undefined) | 43* | 45 | 6 | 51* | 29 | 19 | 36*
N#Cc1cccc(-n2c(-c3ccccc3)nnc2-c2ccccc2)c1C#N | 0 | 42 | -5 | 46* | 17 | 20 | 35*
O=C(Nc1ccc2c(c1)C(=O)OC2)c1ccc(F)cc1F | 26 | -7 | 6 | -2 | 16 | 7 | /
CCCCCCC(=O)N(O)C1CC(=O)N(c2ccc(Br)cc2)C1=O (centres undefined) | 6 | 33 | 119* | 42* | 17 | 32 | 28
S=C(NC1CCCCC1)N(CCc1nc2ccccc2[nH]1)C1CCCC1 | -28 | 32 | -7 | 50* | 23 | 37 | 29
Nc1c2c(nn1-c1ccccc1)CCC2 | 14 | -4 | 3 | -14 | 27 | 7 | /
CCCC(=O)Nc1nc2ccc(OCC)cc2s1 | 4 | 45 | -4 | 42* | -7 | 20 | 21
Cc1ccc(C(=O)Nc2ccc(C(=O)N3CCCCC3C)cc2)cc1 (centres undefined) | -21 | 22 | 17 | 47* | -2 | 13 | 26
COc1ccc(C(=O)Nc2ccc3c4c(cccc24)CC3)cc1 | 29 | 48 | -24 | 44* | 30 | 23 | 30*
COc1cccc(NC(=O)Nc2ccc3c(c2)CCC3)c1 | 3 | 11 | 17 | -4 | 37 | 13 | /
CCOC(=O)c1ccc(S(=O)(=O)N2CCN(CC(=O)NC(=O)NC3CCCCC3)CC2)cc1 | 15 | 11 | 4 | 44* | -6 | 16 | 28
SMILES | NALP1 yeast inh | tim23-1 inh | PfHsp90 yeast 2 | tim10-1 inh | NLRP3 yeast inh | TIM10 inh | tim10-1 confirm
Cc1cc2nc(-c3ccc[nH]c3=O)[nH]c2cc1C | 12 | 48 | 71 | 47* | 2 | 35 | 35*
c1ccc(CSc2nnc(Cc3ccccc3)o2)cc1 | 9 | 16 | -4 | 21 | 10 | 6 | /
Cc1cc(C(F)F)n2nc(C(=O)Nc3ccc(F)cc3F)nc2n1 | 6 | 8 | 10 | -8 | 3 | 5 | /
N#C/C(=C/C=C/c1ccccc1)C(=O)Nc1ccccc1 | -9 | 28 | 12 | 15 | 5 | 21 | /
O=C(c1cn(-c2ccccc2)nc1-c1ccncc1)n1nnc2ccccc21 | / | 40 | -15 | 53* | -3 | 27 | 39*
COc1ccc(OCC(=O)Nc2ccc3c(c2)nc(CCn2ccccc2=O)n3C)cc1 | 14 | 2 | -12 | -11 | 8 | 5 | /
CC(=O)c1ccc(S(=O)(=O)N2CCN(CC(=O)NC(=O)NC3CCCCC3)CC2)cc1 | / | / | -16 | / | / | / | /
COc1ccc(NC(=O)CSc2ncccc2C(=O)OC(C)C)cc1OC | -7 | 11 | / | 7 | 10 | -1 | /
CCOc1cc(/C=C2\CN(CC)C/C(=C\c3ccc(O)c(OCC)c3)C2=O)ccc1O | -6 | 42 | -11 | 49* | 20 | 34 | 29
Cc1cc(NC(=O)c2cccc3c2C(=O)N(C2CCCCC2)C3)ccc1Br | 12 | -15 | -9 | 31 | 15 | 0 | /
Cc1c(NC(=O)c2ccc(NC(=O)C3CC3)cc2)cccc1C(=O)O | 18 | 17 | 13 | -1 | -5 | -1 | /
Cc1ccc(S(=O)(=O)n2nc(OC(=O)C3CCCCC3)cc2N)cc1 | 14 | 24 | -2 | 42* | 2 | 30 | 28
COCCn1c(-c2ccc(Br)cc2)csc1=Nc1cccnc1 | 15 | 29 | / | 42* | 21 | -1 | 17
CC(=O)CSc1nnc(-c2ccc(S(=O)(=O)N3CCC(C)CC3)cc2)o1 | / | 29 | 6 | 42* | -2 | 29 | 24
CNC(=O)C12CCC(C)(c3nc4cc(C)c(C)cc4nc31)C2(C)C (centres undefined) | -12 | 31 | -18 | 27 | 3 | 14 | /
CN(c1ccccc1)S(=O)(=O)c1ccc(NC(=O)c2nc(S(C)(=O)=O)ncc2Cl)cc1 | 19 | 26 | -3 | 43* | 1 | 18 | -1
C=C(C)C1CC=C(C)/C(=N/NC(=O)CNc2ccc(OCC)cc2)C1 (centres undefined) | -6 | 28 | -1 | 42* | 20 | 4 | 30
Cn1c(=O)n(C)c2cc(N3CCCCC3)c(NC(=O)c3cccc(Cl)c3)cc21 | 9 | 32 | -32 | 42* | 21 | 3 | -15
O=C(COC(=O)/C=C/c1cccc(C(F)(F)F)c1)NCCN1C(=O)CSC1=O | / | 15 | -5 | 10 | 9 | 0 | /
